From PubChem BioAssay
Calls of active or inactive are those of the source.

Experiments:
[1] = test system: Wnt5a (protein binding on small-molecule microarray); experiment: Wnt5a binders on small-molecule microarray, primary screen, biophysical, 635/667 nm fluorescence (AID 1142); details: 635 nm fluorescence, higher = more signal;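 note: fluorescence read at 667 nm with signal to noise per printed feature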
[2] = cell viability in Huh7 cells, primary screen, cytotoxicity control for HCV replication inhibitor project, CellTiter-Glo luminescence, basal, 48 h (AID 1143); details: Huh7 HCV replicon, higher = more signal, called active from +8 up or from −8 down;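 note: Huh7 hepatoma cells carrying a hepatitis C replication reporter with no stimulus; test concentration not given here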
[3] = CREB reporter modulators without forskolin, primary screen, cell-based, PC12, CRE-LacZ reporter, unstimulated (AID 1145); details: no forskolin, luminescence, 4.5 h, higher = more signal, called active from +8 up or from −8 down
[4] = CREB reporter modulators under forskolin, primary screen, cell-based, PC12, CRE-LacZ reporter, forskolin-stimulated (AID 1146); details: luminescence, 4.5 h, higher = more signal, called active from +8 up or from −8 down;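 note: PC12 cells with 6xCRE LacZ reporter stimulated by forskolin 10 µM; beta-galactosidase reporter signal reflecting CREB driven transcription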
[5] = molecular target: Streptavidin (Streptomyces avidinii) (UniProt P22629); experiment: streptavidin binders on small-molecule microarray, primary screen, artefact control for SMM compound annotation, biophysical, 635/667 nm fluorescence (AID 1147); details: streptavidin binding, higher = more signal;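 note: signal reflects streptavidin binding to arrayed compounds as a control protein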
[6] = small-molecule binders of probe aInhba, primary screen, biochemical, small-molecule microarray, 635/667 nm fluorescence (AID 1148); details: higher = more signal;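 note: score merges 667nm spot fluorescence with signal-to-noise for antibody binding to printed compounds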
Torsin-1A (Homo sapiens) [7] = molecular target: Torsin-1A (Homo sapiens) (UniProt O14656); experiment: torsin A binders from cell lysate, primary screen, small-molecule microarray, wild-type, 635/667 nm (AID 1149); details: COS7 hTOR1A-WT lysate, 635 nm fluorescence, higher = more signal
Torsin-1A (Homo sapiens) [8] = molecular target: Torsin-1A (Homo sapiens) (UniProt O14656); experiment: small-molecule binders of mutant TOR1A in lysate, primary screen, cell lysate, small-molecule microarray, COS7 lysate, 635/667 nm fluorescence (AID 1150); details: COS7 hTOR1A mutant lysate, 635 nm fluorescence, higher = more signal;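 note: score pools 667 nm emission and signal to noise measuring lysate protein binding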
[9] = test system: Sonic hedgehog protein (Shh); experiment: small-molecule binders of Shh protein, primary screen, biochemical, small-molecule microarray, 635/667 nm fluorescence (AID 1151); details: small-molecule microarray binding, 635 nm fluorescence; higher = more signal;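 note: Shh protein binding to compounds spotted on small-molecule microarray slides; score combines spot fluorescence intensity with signal-to-noise across triplicate slides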
[10] = E. coli DRC41 culture turbidity changes, primary screen, E. coli filamentation inducer project, strain DRC41, OD650, 48 h (AID 1152);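 note: E. coli MC1000 strain DRC41 lacking acrAB efflux pump and sulA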; details: E. coli DRC41 (acrAB sulA), higher = more signal, called active from +8 up or from −8 down
[11] = small-molecule binders of probe aLefty1, primary screen, biochemical, small-molecule microarray, 635/667 nm fluorescence (AID 1153); details: higher = more signal;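 note: score merges spot fluorescence with signal-to-noise ratio from the scanned slide images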
[12] = PSAC antagonists in infected red cells, primary screen, cell-based, P. falciparum Indochina, OD700, 1 h (AID 1154); details: P. falciparum Indochina infected RBC osmotic lysis, higher = more signal, called active from +8 up or from −8 down
[13] = PSAC antagonists in infected red cells, primary screen, cell-based, P. falciparum Indochina, OD700, 2 h (AID 1155);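 note: lysis reports solute entry through the parasite surface anion channel PSAC; channel blockers reduce lysis of infected cells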; details: P. falciparum Indochina infected erythrocytes, osmotic lysis OD700; higher = more signal, called active from +8 up or from −8 down
[14] = osmotic lysis modulators in infected erythrocytes, primary screen, PSAC antagonist project, cell-based, P. falciparum Indochina, OD700, 3 h (AID 1156); details: higher = more signal, called active from +8 up or from −8 down
[15] = PSAC antagonists in infected red cells, primary screen, cell-based, P. falciparum Indochina, OD700, 18 h (AID 1157); details: P. falciparum Indochina infected erythrocytes, osmotic lysis OD700, 18 h; higher = more signal, called active from +8 up or from −8 down
[16] = modulators of S6 phosphorylation in cells, primary screen, cell-based, A549, cytoblot, luminescence, serum-stimulated (AID 1158); details: A549 phospho-S6 cytoblot, 5 h, higher = more signal;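 note: serum-stimulated A549 lung adenocarcinoma cells; signal is phosphorylated S6 detected by cytoblot immunostaining with HRP secondary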
[17] = molecular target: NADPH oxidase 2 (Homo sapiens) (UniProt P04839); experiment: NOX2-dependent H2O2 signal modulators, primary screen, NOX inhibitor project, cell-based, HEK293-NOX2, PMA-stimulated, Amplex Red fluorescence (AID 1159); details: 45 min, higher = more signal, called active from +8 up or from −8 down; note: test concentration not given here
[18] = molecular target: NADPH oxidase 4 (Homo sapiens) (UniProt Q9NPH5); experiment: NOX4-dependent H2O2 signal modulators, primary screen, NOX inhibitor project, cell-based, HEK293-NOX4, tetracycline-induced, Amplex Red fluorescence (AID 1160); details: 45 min, higher = more signal, called active from +8 up or from −8 down
[19] = molecular target: NADPH oxidase 5 (Homo sapiens) (UniProt Q96PH1); experiment: NOX5-dependent H2O2 signal modulators, primary screen, NOX inhibitor project, cell-based, HEK293-NOX5, Amplex Red fluorescence (AID 1161); details: HEK293-NOX5, ionomycin, 45 min, higher = more signal
[20] = A549 cell viability effects, profiling panel, calcein-AM fluorescence, 48 h, basal (AID 1162); details: higher = more signal; note: test concentration not given here

Sequence of Torsin-1A (Homo sapiens) (O14656 whole entry, looked up): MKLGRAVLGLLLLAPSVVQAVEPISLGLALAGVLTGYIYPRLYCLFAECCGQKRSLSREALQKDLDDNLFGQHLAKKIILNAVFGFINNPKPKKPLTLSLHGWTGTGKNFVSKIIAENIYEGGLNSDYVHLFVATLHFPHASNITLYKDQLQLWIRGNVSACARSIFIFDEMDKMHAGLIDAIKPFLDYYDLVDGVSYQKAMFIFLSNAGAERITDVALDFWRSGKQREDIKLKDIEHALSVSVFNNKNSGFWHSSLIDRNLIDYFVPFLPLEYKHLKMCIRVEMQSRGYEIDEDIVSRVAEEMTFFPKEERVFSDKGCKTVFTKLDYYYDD
Sequence of NADPH oxidase 4 (Homo sapiens) (Q9NPH5 whole entry, looked up): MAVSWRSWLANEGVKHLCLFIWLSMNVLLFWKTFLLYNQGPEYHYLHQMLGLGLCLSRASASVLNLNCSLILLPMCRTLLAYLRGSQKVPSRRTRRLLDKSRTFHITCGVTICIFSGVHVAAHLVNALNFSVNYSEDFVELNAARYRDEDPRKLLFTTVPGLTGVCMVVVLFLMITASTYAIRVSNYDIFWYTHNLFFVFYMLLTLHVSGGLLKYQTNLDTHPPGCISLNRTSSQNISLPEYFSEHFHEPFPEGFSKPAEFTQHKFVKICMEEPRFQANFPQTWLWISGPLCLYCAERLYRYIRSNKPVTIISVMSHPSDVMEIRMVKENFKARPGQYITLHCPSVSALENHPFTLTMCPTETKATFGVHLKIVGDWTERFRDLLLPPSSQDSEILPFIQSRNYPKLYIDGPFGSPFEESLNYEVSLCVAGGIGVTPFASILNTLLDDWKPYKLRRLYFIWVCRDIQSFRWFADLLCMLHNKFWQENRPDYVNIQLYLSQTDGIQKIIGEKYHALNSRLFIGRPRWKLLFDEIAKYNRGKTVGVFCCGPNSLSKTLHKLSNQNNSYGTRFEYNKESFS
Sequence of NADPH oxidase 2 (Homo sapiens) (P04839 whole entry, looked up): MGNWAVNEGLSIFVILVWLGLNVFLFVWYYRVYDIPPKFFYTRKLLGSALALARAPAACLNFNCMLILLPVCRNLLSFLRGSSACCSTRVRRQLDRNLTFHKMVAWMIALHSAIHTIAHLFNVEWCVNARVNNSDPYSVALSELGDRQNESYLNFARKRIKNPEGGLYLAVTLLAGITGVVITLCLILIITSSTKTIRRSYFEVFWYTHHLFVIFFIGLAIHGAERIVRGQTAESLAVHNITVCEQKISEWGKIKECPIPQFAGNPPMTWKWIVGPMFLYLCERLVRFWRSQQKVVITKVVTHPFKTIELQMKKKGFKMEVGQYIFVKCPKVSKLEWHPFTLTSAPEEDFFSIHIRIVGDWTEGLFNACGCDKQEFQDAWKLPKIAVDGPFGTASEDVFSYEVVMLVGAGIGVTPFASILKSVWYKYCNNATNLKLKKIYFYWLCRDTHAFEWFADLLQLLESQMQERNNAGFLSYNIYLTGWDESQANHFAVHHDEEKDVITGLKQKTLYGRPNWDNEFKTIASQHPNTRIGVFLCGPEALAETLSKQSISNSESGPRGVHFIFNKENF
Sequence of Streptavidin (Streptomyces avidinii) (P22629 whole entry, looked up): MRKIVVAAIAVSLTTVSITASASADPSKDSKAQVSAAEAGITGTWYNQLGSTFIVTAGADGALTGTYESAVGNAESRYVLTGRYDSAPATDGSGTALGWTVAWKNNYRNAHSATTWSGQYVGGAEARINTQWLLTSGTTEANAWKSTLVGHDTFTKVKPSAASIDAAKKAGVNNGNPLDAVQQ
Sequence of NADPH oxidase 5 (Homo sapiens) (Q96PH1 whole entry, looked up): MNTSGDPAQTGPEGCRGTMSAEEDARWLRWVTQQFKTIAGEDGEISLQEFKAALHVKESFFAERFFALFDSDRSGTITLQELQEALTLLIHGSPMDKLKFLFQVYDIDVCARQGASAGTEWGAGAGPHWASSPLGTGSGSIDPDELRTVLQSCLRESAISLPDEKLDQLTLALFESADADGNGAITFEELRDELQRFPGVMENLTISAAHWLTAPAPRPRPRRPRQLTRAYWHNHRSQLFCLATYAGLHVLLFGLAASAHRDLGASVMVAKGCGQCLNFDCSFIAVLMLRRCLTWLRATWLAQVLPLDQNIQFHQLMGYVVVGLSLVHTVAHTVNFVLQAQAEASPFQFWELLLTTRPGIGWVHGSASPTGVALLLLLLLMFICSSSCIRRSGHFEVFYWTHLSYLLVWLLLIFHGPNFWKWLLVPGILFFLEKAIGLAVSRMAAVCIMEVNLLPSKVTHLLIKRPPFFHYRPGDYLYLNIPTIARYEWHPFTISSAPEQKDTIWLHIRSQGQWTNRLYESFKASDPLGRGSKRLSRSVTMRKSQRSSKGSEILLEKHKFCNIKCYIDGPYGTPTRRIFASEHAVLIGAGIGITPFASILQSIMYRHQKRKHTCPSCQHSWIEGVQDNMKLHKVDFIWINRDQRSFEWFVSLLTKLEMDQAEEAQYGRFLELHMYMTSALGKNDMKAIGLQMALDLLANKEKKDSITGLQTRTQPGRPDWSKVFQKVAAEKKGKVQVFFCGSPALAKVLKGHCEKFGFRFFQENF

| SMILES | composite z-score [1] | z-score [2] | z-score [3] | z-score [4] | composite z-score [5] | composite z-score [6] | composite z-score (Torsin-1A (Homo sapiens) [7]) | composite z-score (Torsin-1A (Homo sapiens) [8]) | composite z-score [9] | z-score [10] | composite z-score [11] | z-score [12] | z-score [13] | z-score [14] | z-score [15] | z-score [16] | z-score [17] | z-score [18] | z-score [19] | z-score [20] |
| --- | --- | --- | --- | --- | --- | --- | --- | --- | --- | --- | --- | --- | --- | --- | --- | --- | --- | --- | --- | --- |
| O=C(NC1CC1)[C@@H]1c2ccccc2C(=O)N(Cc2ccccc2C(F)(F)F)[C@H]1c1ccc(CO)cc1 | 0.312 | -0.568 (inactive) | -0.0512 (inactive) | -1.37 (inactive) | -0.47 | 0.0439 | 0.504 | 0.723 | 0.732 | 1.48 (inactive) | 0.106 | 2.17 (inactive) | 0.721 (inactive) | -0.335 (inactive) | 0.106 (inactive) | 0.152 | 0.583 (inactive) | 0.647 (inactive) | 1.26 | 1.88 |
| CCOC(=O)C[C@H]1[C@H](OC(=O)Cc2ccc3c(c2)OCO3)[C@@H](NC(=O)c2ccc3ccccc3c2)c2cc(OCCCO)ccc2N1C(=O)c1ccc2ccccc2n1 | 0.0364 | -2.81 (inactive) | 7.41 (inactive) | -1.37 (inactive) | 0.398 | 0.219 | 0.0253 | 0.107 | 0.555 | 0.869 (inactive) | 0.169 | 11.8 (active) | 1.44 (inactive) | -0.859 (inactive) | 0.0679 (inactive) | 1.49 | 0.0194 (inactive) | -0.0398 (inactive) | -3.84 | 3.85 |
| Cc1ccc(N2C(=O)c3ccccc3[C@](C)(C(=O)NCC(F)(F)F)[C@@H]2c2ccc(CO)cc2)nc1 | -0.318 | -1.01 (inactive) | 0.234 (inactive) | -1.31 (inactive) | -0.763 | -0.179 | -1.08 | -0.727 | -1.46 | 1.49 (inactive) | -0.147 | 0.57 (inactive) | 0.253 (inactive) | -0.317 (inactive) | 0.127 (inactive) | 0.654 | -0.103 (inactive) | -1.56 (inactive) | 1.22 | 0.708 |
| O=C1O[C@@H](c2ccccc2)[C@@H](c2ccccc2)N2[C@@H](c3ccc(OCCO)cc3)[C@]3(C(=O)Nc4ccc(C#CC5(O)CCCCCC5)cc43)[C@@H](C(=O)NC[C@H](O)c3ccccc3)[C@H]12 | 0.432 | -3.51 (inactive) | 0.0776 (inactive) | -1.71 (inactive) | 0.866 | 0.0827 | 1.2 | 0.711 | 0.855 | 2.35 (inactive) | 0.339 | 1.21 (inactive) | 0.484 (inactive) | -0.206 (inactive) | -0.863 (inactive) | 1.13 | 1.37 (inactive) | 1.14 (inactive) | 0.427 | 0.71 |
| Cc1ccc(S[C@]2(C(=O)NC3CC3)CC(=O)N(Cc3ccccc3C(F)(F)F)[C@@H]2c2ccc(CO)cc2I)cc1 | 0.132 | -2.54 (inactive) | -0.114 (inactive) | -0.479 (inactive) | -0.297 | -0.0523 | -0.0139 | 0.231 | 0.385 | 2.31 (inactive) | 0.309 | 5.75 (inactive) | -0.15 (inactive) | 0.693 (inactive) | -1.31 (inactive) | 1.8 | 1.42 (inactive) | -2.36 (inactive) | 1.21 | 0.243 |
| COc1ccc([Si](C)(C)[C@@H]2[C@@H](CCn3cc(CCO)nn3)O[C@]3(C(=O)N(Cc4ccc(N5C(=O)c6cccc7cccc5c67)cc4)c4ccccc43)[C@H]2C)cc1 | 0.0378 | -7.93 (inactive) | 0.353 (inactive) | -1.65 (inactive) | 0.256 | -0.0529 | 0.815 | 0.609 | 0.907 | 1.93 (inactive) | 0.457 | 6 (inactive) | 0.758 (inactive) | -1.06 (inactive) | -1.22 (inactive) | 2.29 | 2.23 (inactive) | 1.62 (inactive) | 1.42 | -1.32 |
| O=C1O[C@H](c2ccccc2)[C@H](c2ccccc2)N2[C@H]1[C@@H](C(=O)NC[C@H](O)c1ccccc1)[C@]1(C(=O)Nc3ccc(C#CC4(O)CCCCCC4)cc31)[C@H]2c1ccc(O)cc1 | 0.195 | -2.13 (inactive) | -0.0607 (inactive) | -0.58 (inactive) | 0.26 | 0.0377 | 0.704 | 1.02 | 1.27 | 1.46 (inactive) | 0.0495 | 0.519 (inactive) | 0.447 (inactive) | 0.001 (inactive) | -0.181 (inactive) | 0.381 | 1.68 (inactive) | 0.753 (inactive) | 1.58 | 0.97 |
| C=C(/C(=C/C[C@H](OC(=O)c1ccncc1)c1cccc(OCCO)c1)c1cc(C(=O)OC)ccc1OC)C(C)C | -0.158 | -2.09 (inactive) | 8.57 (active) | -0.669 (inactive) | 0.0287 | -0.05 | 0.607 | 0.568 | 0.948 | 1.17 (inactive) | -0.0984 | 10.2 (active) | -0.289 (inactive) | 1.66 (inactive) | -1.19 (inactive) | 0.402 | 1.62 (inactive) | 0.0371 (inactive) | -1.71 | 0.396 |
| COCCOC(=O)N1C(=O)[C@@]2(c3cc(C#CCNC(N)=O)ccc31)[C@H](C(=O)NC[C@H](O)c1ccccc1)[C@H]1C(=O)O[C@H](c3ccccc3)[C@H](c3ccccc3)N1[C@@H]2c1ccc(O)cc1 | 0.226 | -1.19 (inactive) | -1.02 (inactive) | -0.899 (inactive) | 0.0489 | -0.128 | 0.397 | 0.393 | 0.746 | 2.05 (inactive) | -0.196 | 0.532 (inactive) | -1.33 (inactive) | 0.527 (inactive) | -1.55 (inactive) | 1.57 | 1.46 (inactive) | 0.692 (inactive) | 0.776 | 0.834 |
